# Several values for one entry are separate records, joined by “and”; a condition that tells them apart may be missing. Equal values may be shown once. Where a structure was tested more than once in an assay, its records may differ in their call. Activity calls are given as the source filed them. A call without a number means that no potency is given here. Unless noted, calls follow the shape of the dose curve; as a rule, active = well fitted curve in the direction sought with a large enough effect in the repeat runs; inconclusive = weak or mixed curves; inactive = no such curve, though single readings can be large; an effect the other way counts as inactive or inconclusive.
# Experiments:
# [1] = qHTS assay to identify small molecule antagonists of the thyroid receptor (TR) signaling pathway - cell viability counter screen (AID 743064); also: nearly all actives have a fitted effect of over 50% in size
# Procedure, shortened: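 GH3.TRE-Luc rat pituitary cells dosed after 4 hr plating, co-stimulated with T3 at 1 nM final, incubated 23.5 h at 37 C. Viability measured in the same wells by CellTiter-Fluor fluorescence after 30 min further at 37 C.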
# [2] = qHTS assay to identify small molecule antagonists of the thyroid receptor (TR) signaling pathway (AID 743065); also: nearly all actives have a fitted effect of over 55% in size; also: potency is read from the fitted curve at half-maximal effect
# Procedure, shortened: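 Antagonism measured as loss of luciferase signal in GH3 cells stably carrying a TRE-luciferase reporter, co-treated with compound and T3 (1 nM final) for 23.5 h at 37 C. Viability was read in the same well by CellTiter-Fluor.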
# [3] = system: thyroid hormone receptor (rat, GH3 cells); test: qHTS assay to identify small molecule agonists of the thyroid receptor (TR) signaling pathway (AID 743066; calls by dose curve)
# [4] = qHTS assay to identify small molecule antagonists of the estrogen receptor alpha (ER-alpha) signaling pathway - cell viability counter screen (AID 743074; calls by dose curve; also: nearly all actives have a fitted effect of over 45% in size)
# [5] = molecular target: Estrogen receptor (Homo sapiens) (UniProt P03372); test: qHTS assay to identify small molecule agonists of the estrogen receptor alpha (ER-alpha) signaling pathway (AID 743075; calls by dose curve; also: potency is read from the fitted curve at half-maximal effect)
# Estrogen receptor (Homo sapiens), sequence (P03372 whole entry, looked up): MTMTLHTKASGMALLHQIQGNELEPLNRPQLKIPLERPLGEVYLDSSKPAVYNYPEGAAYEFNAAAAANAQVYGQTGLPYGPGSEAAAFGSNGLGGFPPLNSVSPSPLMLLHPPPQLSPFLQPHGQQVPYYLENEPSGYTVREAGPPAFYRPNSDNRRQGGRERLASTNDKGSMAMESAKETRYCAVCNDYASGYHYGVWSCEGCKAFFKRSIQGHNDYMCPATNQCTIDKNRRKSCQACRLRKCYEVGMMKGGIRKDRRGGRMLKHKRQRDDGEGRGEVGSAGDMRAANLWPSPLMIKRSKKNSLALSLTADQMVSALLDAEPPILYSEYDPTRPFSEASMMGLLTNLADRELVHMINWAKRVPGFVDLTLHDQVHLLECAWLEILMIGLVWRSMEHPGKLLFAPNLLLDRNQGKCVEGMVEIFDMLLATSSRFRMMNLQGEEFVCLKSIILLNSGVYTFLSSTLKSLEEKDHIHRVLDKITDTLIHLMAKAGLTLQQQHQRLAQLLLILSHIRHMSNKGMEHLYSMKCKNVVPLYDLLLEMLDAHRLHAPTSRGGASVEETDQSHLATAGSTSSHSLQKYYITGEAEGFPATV
# [6] = molecular target: Estrogen receptor (Homo sapiens) (UniProt P03372); test: qHTS assay to identify small molecule agonists of the estrogen receptor alpha (ER-alpha) signaling pathway using the BG1 cell line (AID 743079); conditions: BG1Luc4E2 cells, ERE-luciferase agonist, 22 h; also: nearly all actives have a fitted effect of over 20% in size; also: potency is read from the fitted curve at half-maximal effect
# [7] = qHTS assay to identify small molecule antagonists of the estrogen receptor alpha (ER-alpha) signaling pathway using the BG1 cell line (AID 743080; calls by dose curve;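 also: BG1 cells stimulated with 17beta-estradiol alongside compound; nearly all actives have a fitted effect of over 25% in size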; also: potency is read from the fitted curve at half-maximal effect)
# Procedure, shortened: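 BG1-Luc-4E2 cells (endogenous full-length ER-alpha, 4xERE luciferase) hormone-starved 5 days in charcoal-stripped FBS, plated 4,000/well for 24 h, then compound plus 17beta-estradiol for 21.5 h at 37 C; ONE-Glo luminescence read.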
# [8] = qHTS assay to identify small molecule antagonists of the estrogen receptor alpha (ER-alpha) signaling pathway using the BG1 cell line - cell viability counter screen (AID 743081);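 also: compound given together with 17beta-estradiol as the ER stimulus; nearly all actives have a fitted effect of over 45% in size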
# Aromatase (Homo sapiens) = Aromatase (Homo sapiens) (UniProt P11511); test: qHTS assay to identify aromatase inhibitors (AID 743083); also: nearly all actives have a fitted effect of over 55% in size; also: potency is read from the fitted curve at half-maximal effect
# Aromatase (Homo sapiens), sequence (P11511 whole entry, looked up): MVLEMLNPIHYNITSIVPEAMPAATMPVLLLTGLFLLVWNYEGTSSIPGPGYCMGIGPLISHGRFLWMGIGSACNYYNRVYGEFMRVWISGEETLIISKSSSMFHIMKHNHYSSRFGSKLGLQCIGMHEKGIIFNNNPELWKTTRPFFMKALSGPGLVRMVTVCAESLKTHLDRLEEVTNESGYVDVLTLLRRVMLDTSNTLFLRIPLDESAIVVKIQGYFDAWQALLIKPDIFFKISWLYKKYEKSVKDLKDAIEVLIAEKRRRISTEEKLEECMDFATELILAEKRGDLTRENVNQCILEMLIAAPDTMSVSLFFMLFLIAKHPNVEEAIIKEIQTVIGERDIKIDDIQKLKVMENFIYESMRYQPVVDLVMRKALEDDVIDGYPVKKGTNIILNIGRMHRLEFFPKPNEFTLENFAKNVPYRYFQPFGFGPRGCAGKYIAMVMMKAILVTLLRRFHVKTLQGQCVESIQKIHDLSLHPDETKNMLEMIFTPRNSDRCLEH
# [9] = qHTS assay to identify aromatase inhibitors - cell viability counter screen (AID 743084);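 also: cells stimulated with testosterone during compound exposure; nearly all actives have a fitted effect of over 55% in size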
# [10] = qHTS assay to identify small molecule that activate the aryl hydrocarbon receptor (AhR) signaling pathway - cell viability counter screen (AID 743086);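 also: HepG2 liver cells carrying the AhR DRE luciferase reporter; nearly all actives have a fitted effect of over 45% in size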
# Procedure, shortened: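 Cytotoxicity counter screen: CellTiter-Fluor signal (30 min, 37 C) in 4000 HepG2 cells/well carrying the DRE-luciferase reporter, following 24 h compound exposure at 37 C.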
# [11] = molecular target: Peroxisome proliferator-activated receptor gamma (Homo sapiens) (UniProt P37231); test: qHTS assay to identify small molecule agonists of the peroxisome proliferator-activated receptor gamma (PPARg) signaling pathway (AID 743094; active = well fitted activation curve with a large enough effect in the signal ratio in the repeat runs, not every such curve was filed as active; inconclusive = weak or mixed curves, or effect the other way; inactive = no such curve, though single readings can be large or run the other way; the % refers to the signal ratio)
# Peroxisome proliferator-activated receptor gamma (Homo sapiens), sequence (P37231 whole entry, looked up): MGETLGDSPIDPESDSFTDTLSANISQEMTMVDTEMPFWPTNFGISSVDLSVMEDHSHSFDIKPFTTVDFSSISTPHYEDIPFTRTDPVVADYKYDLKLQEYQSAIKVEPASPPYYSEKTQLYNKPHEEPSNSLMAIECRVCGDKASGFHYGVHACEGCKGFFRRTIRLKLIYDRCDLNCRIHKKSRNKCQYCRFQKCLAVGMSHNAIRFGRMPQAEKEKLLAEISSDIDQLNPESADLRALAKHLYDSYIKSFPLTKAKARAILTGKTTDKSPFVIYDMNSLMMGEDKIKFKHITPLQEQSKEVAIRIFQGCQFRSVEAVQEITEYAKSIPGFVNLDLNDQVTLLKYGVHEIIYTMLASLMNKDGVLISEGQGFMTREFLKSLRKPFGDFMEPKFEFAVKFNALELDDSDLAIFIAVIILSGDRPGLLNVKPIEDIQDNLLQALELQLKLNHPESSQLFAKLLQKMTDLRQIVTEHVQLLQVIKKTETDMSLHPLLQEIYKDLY
# Procedure, shortened: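 Fluorescence-based beta-lactamase readout in HEK293H PPARg UAS-bla cells after 17 h compound exposure (37C) and 1 h B/G FRET substrate incubation at room temperature.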
# [12] = molecular target: Peroxisome proliferator-activated receptor gamma (Homo sapiens) (UniProt P37231); test: qHTS assay to identify small molecule antagonists of the peroxisome proliferator-activated receptor gamma (PPARg) signaling pathway (AID 743191; calls by dose curve; also: nearly all actives have a fitted effect of over 30% in size)
# Procedure, shortened: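 Beta-lactamase reporter under UAS control in HEK293H PPARg-bla cells; compound treatment 17 h at 37C. Read-out: fluorescence intensity after 1 h room-temperature incubation with LiveBLAzer B/G FRET substrate.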
# [13] = qHTS assay to identify small molecule antagonists of the peroxisome proliferator-activated receptor gamma (PPARg) signaling pathway - cell viability counter screen (AID 743194); conditions: Potency: co-treated with 50 nM rosiglitazone; also: nearly all actives have a fitted effect of over 55% in size
# Procedure, shortened: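 Viability was measured as CellTiter-Glo luminescence in GeneBLAzer PPARg UAS-bla HEK293H cells. These cells had been exposed 17 h at 37 C to compounds together with rosiglitazone at 50 nM final, with the beta-lactamase readout taken in the same wells.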
# [14] = qHTS assay for small molecule agonists of the antioxidant response element (ARE) signaling pathway - cell viability counter screen (AID 743203; calls by dose curve; also: nearly all actives have a fitted effect of over 55% in size)
# Procedure, shortened: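 Parallel cytotoxicity read-out for the ARE-bla screen: HepG2 reporter cells, 16 hrs with compounds, then CellTiter-Glo luminescence.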
# [15] = qHTS assay for small molecule activators of the heat shock response signaling pathway - cell viability counter screen (AID 743209); also: nearly all actives have a fitted effect of over 50% in size
# Procedure, shortened: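 To flag cytotoxic compounds, HSE-bla HeLa cells plated at 1500 cells/well were dosed for 5 h at 37 C, followed by the reporter FRET read and then CellTiter-Glo, with luminescence recorded 30 min after reagent addition.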
# [16] = qHTS assay for small molecule agonists of the antioxidant response element (ARE) signaling pathway (AID 743202; active = well fitted activation curve with a large enough effect in the signal ratio in the repeat runs, not every such curve was filed as active; inconclusive = weak or mixed curves, or effect the other way; inactive = no such curve, though single readings can be large or run the other way; the % refers to the signal ratio; also: potency is read from the fitted curve at half-maximal effect)
# Procedure, shortened: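 Beta-lactamase reporter activity, read as fluorescence intensity, reflects ARE/Nrf2 pathway induction in HepG2 cells after 16 h compound exposure at 37 C; substrate loading was 2 h at room temperature.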
# [17] = qHTS assay for small molecule activators of the heat shock response signaling pathway (AID 743210; active = well fitted activation curve with a large enough effect in the signal ratio in the repeat runs, with a control signal flat, not every such curve was filed as active; inconclusive = weak or mixed curves; the % refers to the signal ratio;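 also: HeLa cells with beta-lactamase reporter driven by heat shock elements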)
# Procedure, shortened: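 Fluorescence from a cleaved B/G FRET substrate (2.5 h, room temp) reports HSE-driven beta-lactamase in HeLa cells treated 5 h at 37 C with DMSO-dissolved compounds.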
# [18] = molecular target: Aryl hydrocarbon receptor (Homo sapiens) (UniProt P35869); test: qHTS assay to identify small molecule that activate the aryl hydrocarbon receptor (AhR) signaling pathway (AID 743085); also: nearly all actives have a fitted effect of over 15% in size; also: potency is read from the fitted curve at half-maximal effect;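 as to activation: HG2L7.5c1 human HepG2 liver cells with stably integrated DRE-driven firefly reporter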
# Aryl hydrocarbon receptor (Homo sapiens), sequence (P35869 whole entry, looked up): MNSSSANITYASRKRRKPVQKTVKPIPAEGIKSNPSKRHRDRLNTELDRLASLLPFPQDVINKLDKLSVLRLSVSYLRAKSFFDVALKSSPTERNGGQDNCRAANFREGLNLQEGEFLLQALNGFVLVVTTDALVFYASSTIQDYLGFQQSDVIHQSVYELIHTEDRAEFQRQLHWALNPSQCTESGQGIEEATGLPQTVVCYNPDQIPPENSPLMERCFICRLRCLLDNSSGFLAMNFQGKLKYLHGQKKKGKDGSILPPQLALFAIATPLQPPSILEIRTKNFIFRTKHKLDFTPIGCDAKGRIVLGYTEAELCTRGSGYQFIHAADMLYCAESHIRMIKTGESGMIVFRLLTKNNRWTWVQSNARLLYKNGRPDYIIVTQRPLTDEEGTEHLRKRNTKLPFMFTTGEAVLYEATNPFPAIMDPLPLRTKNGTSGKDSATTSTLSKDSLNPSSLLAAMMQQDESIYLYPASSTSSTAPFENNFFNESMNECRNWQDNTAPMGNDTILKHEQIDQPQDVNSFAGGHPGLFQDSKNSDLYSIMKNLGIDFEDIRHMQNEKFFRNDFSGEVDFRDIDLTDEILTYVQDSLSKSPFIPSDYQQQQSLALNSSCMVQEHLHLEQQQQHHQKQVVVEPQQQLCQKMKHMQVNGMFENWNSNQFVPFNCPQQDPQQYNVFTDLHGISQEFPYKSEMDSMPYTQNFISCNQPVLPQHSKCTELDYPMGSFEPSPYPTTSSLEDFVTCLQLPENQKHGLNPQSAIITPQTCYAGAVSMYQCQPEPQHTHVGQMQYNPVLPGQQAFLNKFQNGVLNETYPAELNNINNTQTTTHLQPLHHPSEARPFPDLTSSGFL
# Procedure, shortened: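 HepG2 cells stably carrying a 20-DRE firefly luciferase reporter (HG2L7.5c1) treated with compound for 24 hr at 37C. Luciferase read by ONE-Glo luminescence, with CellTiter-Fluor viability read first.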
# [19] = molecular target: Estrogen receptor (Homo sapiens) (UniProt P03372); test: qHTS assay to identify small molecule antagonists of the estrogen receptor alpha (ER-alpha) signaling pathway (AID 743069; active = well fitted curve in the direction sought with a large enough effect in the signal ratio in the repeat runs, not every such curve was filed as active; inconclusive = weak or mixed curves, or effect the other way; inactive = no such curve, though single readings can be large or run the other way; the % refers to the signal ratio)
# Procedure, shortened: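 Fluorescence intensity from a beta-lactamase FRET substrate served as the read-out. Cells: HEK293 with stably integrated ER-alpha-UAS-bla reporter. Agonist 17beta-estradiol was co-added with compounds; incubation 18 hr at 37C, substrate 2 hr at room temperature.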
smiles,measurement,setting,value
O=[N+]([O-])c1ccc2c3c(cccc13)CC2,Potency,[1],inactive
same,Potency,[2],inactive
same,Potency,[3],inactive
same,outcome,[4],inactive
same,Potency,[5],inactive
same,activation,[6]; at 70.3 µM (top of the series),-4.67% (inactive)
same,Potency,[7],inactive
same,Potency,[8],inactive
same,Potency,Aromatase (Homo sapiens),inactive
same,Potency,[9],inactive
same,outcome,[10],inactive
same,outcome,[11],inactive
same,Potency,[12],inactive
same,Potency,[13],inactive
same,Potency,[14],inactive
same,Potency,[15],inactive
Fc1ccc(C2(Cn3cncn3)OC2c2ccccc2Cl)cc1 (configuration not stated),Potency,[1],inactive
same,Potency,[2],30.6 µM (active)
same,Potency,[3],inactive
same,outcome,[4],inactive
same,Potency,[5],inactive
same,activation,[6]; at 70.3 µM (top of the series),-28.4% (inactive)
same,Potency,[7],68.6 µM (active)
same,Potency,[8],inactive
same,Potency,Aromatase (Homo sapiens),3.86 µM (active)
same,Potency,[9],inactive
same,outcome,[11],inactive
same,Potency,[13],inactive
same,Potency,[16],inactive
same,Potency,[14],inactive
same,Potency,[15],inactive
same,outcome,[17],inactive
CC1CCC(=O)O1 (configuration not stated),Potency,[1],inactive
same,Potency,[2],inactive
same,Potency,[3],inactive
same,outcome,[4],inactive
same,Potency,[8],inactive
same,outcome,[10],inactive
same,Potency,[13],inactive
same,Potency,[14],inactive
same,Potency,[15],inactive
same,outcome,[17],inactive
Cc1cnc[nH]1,Potency,[1],inactive
same,Potency,[2],inactive
same,Potency,[3],inactive
same,outcome,[4],inactive
same,Potency,[8],inactive
same,Potency,Aromatase (Homo sapiens),inactive
same,Potency,[9],inactive
same,Potency,[18],inactive
same,outcome,[10],inactive
same,outcome,[11],inactive
same,Potency,[12],inactive
same,Potency,[16],inactive
same,Potency,[14],inactive
same,Potency,[15],inactive
same,outcome,[17],inactive
CC(COc1ccc(Oc2ccccc2)cc1)Oc1ccccn1 (configuration not stated),Potency,[1],inactive
same,Potency,[2],inactive
same,Potency,[3],inactive
same,outcome,[4],inactive
same,Potency,[8],inactive
same,Potency,Aromatase (Homo sapiens),inactive
same,Potency,[9],inactive
same,Potency,[18],inactive
same,outcome,[10],inactive
same,outcome,[11],inactive
same,Potency,[12],inactive
same,Potency,[16],48.5 µM (active)
same,Potency,[14],inactive
same,Potency,[15],inactive
CNC(=O)Oc1cccc(C(C)C)c1,Potency,[1],inactive
same,Potency,[2],inactive
same,Potency,[3],inactive
same,outcome,[4],inactive
same,Potency,[8],inactive
same,Potency,Aromatase (Homo sapiens),inactive
same,Potency,[9],inactive
same,Potency,[18],inactive
same,outcome,[10],inactive
same,Potency,[13],inactive
same,Potency,[16],inactive
same,Potency,[14],inactive
same,Potency,[15],inactive
same,outcome,[17],inactive
CNC(=O)O/N=C(\C)SC,Potency,[1],inactive
same,Potency,[2],inactive
same,Potency,[3],inactive
same,Potency,[8],inactive
same,Potency,Aromatase (Homo sapiens),inactive
same,Potency,[9],inactive
same,Potency,[18],inactive
same,outcome,[10],inactive
same,outcome,[11],inactive
same,Potency,[12],inactive
same,Potency,[16],inactive
same,Potency,[14],inactive
same,Potency,[15],inactive
same,outcome,[17],inactive
COc1ccc2c(c1OC)CN1CCc3cc4c(cc3C1C2)OCO4 (configuration not stated),Potency,[1],inactive
same,Potency,[3],inactive
same,outcome,[4],inactive
same,Potency,[5],inactive
same,activation,[6]; at 32.5 µM (top of the series),-4.85% (inactive)
same,Potency,[7],inactive
same,Potency,[8],inactive
same,Potency,Aromatase (Homo sapiens),inactive
same,Potency,[9],inactive
same,Potency,[18],0.403 µM (active)
same,outcome,[10],inactive
same,outcome,[11],inactive
same,Potency,[12],inactive
same,Potency,[13],inactive
same,Potency,[14],inactive
same,Potency,[15],inactive
same,outcome,[17],inactive
CNNC,Potency,[1],inactive
same,Potency,[3],inactive
same,Potency,[19],inactive
same,outcome,[4],inactive
same,Potency,[5],inactive
same,activation,[6]; at 95 µM (top of the series),-3.86% (inactive)
same,Potency,[7],inactive
same,Potency,[8],inactive
same,Potency,Aromatase (Homo sapiens),inactive
same,Potency,[9],inactive
same,Potency,[18],inactive
same,outcome,[10],inactive
same,outcome,[11],inactive
same,Potency,[13],inactive
same,Potency,[14],inactive
same,Potency,[15],inactive
same,outcome,[17],inactive
CCN(Cc1ccc(Cl)nc1)/C(=C/[N+](=O)[O-])NC,Potency,[1],inactive
same,Potency,[3],inactive
same,Potency,[19],inactive
same,outcome,[4],inactive
same,Potency,[5],inactive
same,activation,[6]; at 70.3 µM (top of the series),1.15% (inactive)
same,Potency,[7],inactive
same,Potency,[8],inactive
same,Potency,Aromatase (Homo sapiens),inactive
same,Potency,[9],inactive
same,Potency,[18],inactive
same,outcome,[10],inactive
same,outcome,[11],inactive
same,Potency,[13],inactive
same,Potency,[16],inactive
same,Potency,[14],inactive
same,Potency,[15],inactive
CCOC(=O)NC(=S)Nc1ccccc1NC(=S)NC(=O)OCC,Potency,[1],inactive
same,Potency,[2],54.5 µM (active)
same,Potency,[3],inactive
same,Potency,[8],inactive
same,Potency,Aromatase (Homo sapiens),inactive
same,Potency,[9],inactive
same,outcome,[10],inactive
same,outcome,[11],inactive
same,Potency,[12],inactive
same,Potency,[14],inactive
CCN(CC)C(=O)[C@@H]1C=C2c3cccc4[nH]cc(c34)C[C@H]2N(C)C1,Potency,[1],inactive
same,Potency,[3],inactive
same,outcome,[4],inactive
same,Potency,[5],inactive and 8.49 µM [inconclusive] (active)
same,Potency,[6],0.944 µM (active)
same,activation,[6]; at 260 µM (top of the series),-12% (inactive)
same,Potency,[7],inactive
same,Potency,Aromatase (Homo sapiens),inactive
same,Potency,[9],inactive
same,outcome,[10],inactive
same,outcome,[11],inactive
same,Potency,[13],inactive
same,Potency,[14],inactive
same,Potency,[15],inactive
same,outcome,[17],inactive
C[C@@H]1CN(C2CCC(C#N)(c3ccc(F)cc3)CC2)CC[C@]1(C(=O)O)c1ccccc1 (some centres not stated),Potency,[1],inactive
same,Potency,[3],inactive
same,Potency,[19],inactive
same,outcome,[4],inactive
same,Potency,[5],inactive
same,activation,[6]; at 32.5 µM (top of the series),-0.22% (inactive)
same,Potency,[7],inactive
same,Potency,[8],inactive
same,Potency,Aromatase (Homo sapiens),inactive
same,Potency,[9],inactive
same,Potency,[18],inactive
same,outcome,[10],inactive
same,outcome,[11],inactive
same,Potency,[12],inactive
same,Potency,[13],inactive
same,Potency,[14],inactive
same,Potency,[15],inactive
same,outcome,[17],inactive
CNC(=O)Oc1ccc(N(C)C)c(C)c1,Potency,[1],inactive
same,Potency,[3],inactive
same,Potency,[19],inactive
same,outcome,[4],inactive
same,Potency,[5],inactive
same,Potency,[7],inactive
same,Potency,[8],inactive
same,Potency,Aromatase (Homo sapiens),inactive
same,Potency,[9],inactive
same,Potency,[18],inactive
same,outcome,[10],inactive
same,Potency,[13],inactive
same,Potency,[14],inactive
same,Potency,[15],inactive
